# This is a sample that favours compounds with a hit; in the whole collection about 3.4% have one here.
# MITF primary: inhibitors of human MITF | O75030 | 650,000 compounds, 0.91% hits | inhibition, % at 2.6 µM | AlphaScreen MITF homodimerization, bead proximity signal; in the data active means inhibition above about 50%;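 further: 0% = vehicle wells with protein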
# TEAD-YAP inh: TEAD-YAP interaction inhibition; HEK-TIYL cells, TEAD-Gal4/YAP UAS-luciferase luminescence; inhibition, % at 9.12 µM; 640,000 compounds, 1.4% hits; AID 1259422; in the data active means inhibition above about 32%;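 further: 0% = median of test compound wells and 100% = reference inhibitor wells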
# FBW7 act: activators of human E3 ligase FBW7 | AlphaScreen FBW7–phospho-cyclin E peptide binding, activator screen | normalized activity (activation), % at 26.1 µM | 650,000 compounds, 0.13% hits; in the data active means normalized activity above about 1.9%;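 further: purified mutant Fbw7 with reduced substrate affinity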
# Target sequence (Q969H0 whole entry, looked up): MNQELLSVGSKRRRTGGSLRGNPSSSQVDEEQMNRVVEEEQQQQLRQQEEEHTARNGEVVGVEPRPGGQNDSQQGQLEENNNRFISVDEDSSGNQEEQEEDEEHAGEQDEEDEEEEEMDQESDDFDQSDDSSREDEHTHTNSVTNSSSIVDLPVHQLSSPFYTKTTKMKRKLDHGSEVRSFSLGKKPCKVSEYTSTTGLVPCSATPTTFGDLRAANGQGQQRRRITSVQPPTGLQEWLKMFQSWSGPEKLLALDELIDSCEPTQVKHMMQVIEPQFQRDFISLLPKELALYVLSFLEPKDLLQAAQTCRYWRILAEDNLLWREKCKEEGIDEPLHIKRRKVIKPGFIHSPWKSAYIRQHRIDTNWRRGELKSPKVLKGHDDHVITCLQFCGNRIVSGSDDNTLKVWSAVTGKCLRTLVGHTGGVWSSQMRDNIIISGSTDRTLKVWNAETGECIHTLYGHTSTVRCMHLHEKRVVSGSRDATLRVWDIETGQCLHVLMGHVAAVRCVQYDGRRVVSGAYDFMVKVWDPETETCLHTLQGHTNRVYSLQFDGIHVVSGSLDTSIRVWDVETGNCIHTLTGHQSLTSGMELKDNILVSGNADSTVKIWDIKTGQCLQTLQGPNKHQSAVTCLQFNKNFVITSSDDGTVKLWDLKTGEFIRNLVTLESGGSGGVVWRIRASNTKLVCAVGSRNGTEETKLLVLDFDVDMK
# GPR151 ag: activators of human GPR151 | Q8TDV0 | PathHunter beta-arrestin GPR151 cells, luminescence | activation, % at 11.2 µM | 650,000 compounds, 1% hits; in the data active means activation above about 4.9%;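 further: 0% = median of compound wells and 100% = cells with positive control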
# GPR151 confirm: human GPR151 activation, confirmation screen; activation, % at 11.2 µM; shares compounds with GPR151 ag; GPR151 PathHunter beta-arrestin cells, luminescence, 90 min; % of EA-reagent control over plate median; 6,700 tested, under 10 active; AID 1508609;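 active means mean percent activation across replicates above the confirmation screen cutoff of 4.91%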
# GPR119 ag: GPR119 activation, counter-screen for GPR151 activators | shares compounds with GPR151 ag | GPR119 PathHunter beta-arrestin cells, luminescence, 90 min; 0 = compound-well median, 100 = enzyme-acceptor control | activation, % at 11.2 µM | 6,700 compounds, 0.3% hits | AID 1508611;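 active means mean percent activation in the counterscreen above 29.09%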;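 further: counterscreen on off-target GPR119 to flag nonselective hits from the GPR151 activator screen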
# Numbers without * were called inactive; / = no result shown.
SMILES,MITF primary,TEAD-YAP inh,FBW7 act,GPR151 ag,GPR151 confirm,GPR119 ag
CC(C)c1nnc(NC(=O)c2cc(Cl)ccc2Cl)s1,6,-12,0,5.1*,1,-9
CCC(=O)Nc1nn2c(CC(C)C)nnc2s1,-13,6,0,5.0*,0,-6
CC(=O)Cn1c(=O)c2c(nc3n(-c4ccccc4)c(C)c(C)n23)n(C)c1=O,11,8,0,11*,0,4
COc1cc(NC(=O)C2CCN(c3ccc(Nc4ccccc4)nn3)CC2)cc(OC)c1OC,10,-15,1,-1,/,/
Cc1ccccc1N/C(N)=N/c1nc(C(F)(F)F)cc(=O)[nH]1,11,4,0,8.2*,1,8
CCN1CCCC1CNS(=O)(=O)c1ccc(C(=O)Nc2ccccc2)cc1 (stereo unspecified),6,-2,0,10*,0,7
O=C(Nc1cccc(N2CCC(NCc3cccnc3)CC2)c1)C1CC1,0,-9,0,5.5*,1,19
Nc1nonc1-n1nnc(C(=O)N/N=C/c2ccco2)c1CN1CCc2ccccc21,-5,-7,0,11*,0,2
CC1CCCCN1C(=S)Nc1ccccc1 (stereo unspecified),-2,-1,0,0,/,/
COC(=O)C[n+]1csc2ccccc21,14,6,-1,7.8*,0,5
Cc1ccc(CN=Cc2c(NCc3ccc(C)cc3)nc3ccccn3c2=O)cc1,1,-16,0,5.3*,0,-1
CCCn1nnnc1SCC(=O)Nc1cccc(NC(C)=O)c1,-8,-3,0,5.2*,2,7
CC(C)(C)C(=O)N1CCC(C(=O)c2ccc(Cl)cc2)CC1,9,3,0,1,/,/
CSc1nc(C)c2c(n1)OC(CBr)C2 (stereo unspecified),0,1,0,5.0*,-1,-5
O=C(CSc1nc2ccccc2o1)NNC(=O)c1cc(-c2ccccc2)n[nH]1,-1,-10,-1,-1,/,/
CC(=O)c1ccc(-c2ccc(C=C3C(=O)N(C)C(=S)N(C)C3=O)o2)cc1,-5,-14,0,-1,/,/
CCOC(=O)C1=C(c2ccccc2)Nc2ncnn2C1c1ccco1 (stereo unspecified),-8,15,0,2,/,/
O=C(CSCc1ccccc1)N1CCC(Cc2ccccc2)CC1,6,-43,1,6.0*,0,1
O=C(c1ccc2c(=O)n(CCc3ccccc3)c(=S)[nH]c2c1)N1CCN(c2ccccc2)CC1,-4,-2,0,6.3*,0,13
N/C(CC(=O)NC1CCCCC1)=N\OCC(=O)NC(c1ccccc1)c1ccccc1,12,9,0,1,/,/
O=S(=O)(NCc1ccccc1Cl)c1ccc(-n2cccn2)cc1,5,-3,0,0,/,/
CCn1c(/C=C/c2ccc(Cl)cc2)nc2ccccc2c1=O,3,-4,0,0,/,/
COc1ccc(N2CCn3c(SCc4cccc(Cl)c4)nnc32)cc1,5,7,0,1,/,/
COC(=O)c1cc2sccc2n1CC(=O)c1ccccc1,13,6,0,3,/,/
CC(C)C(=O)NNC(=O)CSc1nc2sc3c(c2c(=O)[nH]1)CCCC3,-5,0,0,0,/,/
SMILES,MITF primary,TEAD-YAP inh,FBW7 act,GPR151 ag,GPR151 confirm,GPR119 ag
CCOc1cccc2nc(NC(=O)c3ccc(Oc4ccccc4)cc3)sc12,-5,-8,0,0,/,/
COc1cc2c(-c3ccccc3Br)nc3c(c(C)nn3-c3ccccc3)c2cc1OC,10,10,0,0,/,/
COc1ccc(C2C(C#N)=C(N)Oc3c2sc2ccccc32)c2ccccc12 (stereo unspecified),12,3,0,-1,/,/
CCOc1cc(/C=C2/C(=N)N3N=C(CC)SC3=NC2=O)ccc1OCCOc1ccc(C(C)(C)C)cc1,11,9,0,-2,/,/
Nc1ccc(Sc2nc3ccccc3s2)cc1,2,-48,0,-2,/,/
C=CCn1c(SC(C)C(=O)NC(N)=O)nnc1-c1ccc(C(C)(C)C)cc1 (stereo unspecified),-7,2,0,8.2*,0,-3
CCOC(=O)c1cnc2ccc(OC)cc2c1Nc1ccccc1C(=O)O,-9,-1,0,5.6*,0,-4

# Screening data: PubChem, The Scripps Research Institute Molecular Screening Center
